Measured values published in the supplement of paper PMC4709259.
Structures can show the parent of a compound that is named as a salt. ± gives the standard deviation.

Test system: Jurkat
Assay: cell count relative to DMSO control (fraction of control); higher = more cells (less growth inhibition)
Conditions: 48 h

Compound | cell count
COc1cc2ncnc(Nc3ccc(F)c(Cl)c3)c2cc1OCCCN1CCOCC1 [Gefitinib] (concentration: 2.5 µM) | 0.736 ± 0.11
O=C(O)C(=O)O.[NH-][C@@H]1CCCC[C@H]1[NH-].[Pt+2] [Oxaliplatin] (concentration: 25 µM) | 0.326 ± 0.057
CC[C@H](C)C(=O)O[C@H]1C[C@H](O)C=C2C=C[C@H](C)[C@H](CC[C@@H](O)C[C@@H](O)CC(=O)O)[C@H]21 [Pravastatin·Na] (concentration: 25 µM) | 0.771 ± 0.15
Cc1nnc(C(C)C)n1C1C[C@H]2CC[C@@H](C1)N2CC[C@H](NC(=O)C1CCC(F)(F)CC1)c1ccccc1 (stereo in doubt) [Maraviroc] (concentration: 25 µM) | 0.668 ± 0.062
CC1(C)S[C@@H]2[C@H](NC(=O)Cc3ccccc3)C(=O)N2[C@H]1C(=O)O [Penicillin G Potassium (Benzylpenicillin)] (concentration: 25 µM) | 0.934 ± 0.041
Clc1ccc(COC(Cn2ccnc2)c2ccc(Cl)cc2Cl)c(Cl)c1 (stereo not drawn) [Miconazole] (concentration: 25 µM) | 0.586 ± 0.11
N[C@@H](Cc1cc(I)c(Oc2cc(I)c(O)c(I)c2)c(I)c1)C(=O)O [Levothyroxine·Na] (concentration: 25 µM) | 0.808 ± 0.087
CN[C@@H]1[C@H](O)[C@H](NC)[C@H]2O[C@@]3(O)C(=O)C[C@@H](C)O[C@H]3O[C@@H]2[C@H]1O [Spectinomycin·HCl Pentahydrate] (concentration: 25 µM) | 0.941 ± 0.16
